# A number with no mark means an inactive call.
# Tested on: Vero E6 infected with SARS-CoV-2
# Assay: inhibition of SARS-CoV-2 cytopathic effect; higher = more antiviral protection, active = above 15
# Conditions: 48 h
SMILES,inhibition of SARS-CoV-2 cytopathic effect (1 nM),inhibition of SARS-CoV-2 cytopathic effect (8.33 nM),inhibition of SARS-CoV-2 cytopathic effect (100 nM),inhibition of SARS-CoV-2 cytopathic effect (833.33 nM),inhibition of SARS-CoV-2 cytopathic effect (10000 nM)
NC(=O)CCCCC1CCSS1 (stereo not given) [lipoamide],1.2%,1.81%,-0.52%,-3.3%,3.78%
CC=C1C(=O)C[C@H]2[C@@H]3CCC4=CC(=O)CC[C@]4(C)[C@H]3CC[C@]12C,0.03%,-0.87%,-1.56%,-0.96%,4.3%
CCCCCCCCCCCCCC(=O)[O-].CCCCCCCCCCCCCC(=O)[O-].N[C@@H]1CCCC[C@H]1N.[Pt+2] [miriplatin],-0.38%,-0.15%,0.5%,-1%,-1.94%
Clc1ccc(C(c2ccccc2Cl)C(Cl)Cl)cc1 (stereo not given) [mitotane],-2.51%,-1.75%,-2.14%,-2.16%,0.99%
CN(C)CC/C=C1\c2ccccc2CSc2ccccc21 [dosulepin],-1.78%,1.37%,5.41%,-0.17%,-8.17%
O=C(O)CCc1c[nH]c2ccccc12,0.05%,-0.38%,-1.18%,-0.72%,-0.06%
CN(C)[C@@H]1C(O)=C(C(N)=O)C(=O)[C@@]2(O)C(O)=C3C(=O)c4c(O)cccc4[C@@](C)(O)[C@H]3C[C@@H]12 [tetracycline],1.65%,1.27%,-0.37%,-0.82%,1.35%
N[C@H](Cc1ccccc1)C(=O)O [D-phenylalanine],2.99%,-0.14%,2.52%,0.27%,0.05%
c1ccc(-c2n[nH]cc2-c2ccnc3ccccc23)nc1,1.81%,-0.93%,-2.43%,-2.05%,-1.69%
c1ccc(CCCCN2CCC(c3ccccc3)CC2)cc1,-1.33%,-0.15%,2.71%,1.08%,-0.99%
NC(=O)OCC(COC(N)=O)c1ccccc1 [felbamate],1.11%,3.53%,-0.7%,1.06%,0.03%
CCCCOc1nc(N)c2c(n1)N(Cc1cccc(CN3CCCC3)c1)CC(=O)N2,0.32%,2.16%,0.03%,2.02%,1.92%
CC(=O)C(=Cc1cc(O)c(O)c([N+](=O)[O-])c1)C(C)=O [nitecapone],-1.48%,2.97%,1.47%,-1.89%,-6.91%
Nc1ncnc2c1ncn2[C@@H]1O[C@H](CO)C[C@H]1O [cordycepin],-1.1%,0.92%,1.03%,-0.81%,-3.28%
Cc1[nH]c(=O)c(C#N)cc1-c1ccncc1 [milrinone],1.1%,-2.54%,-1.13%,-1.41%,0.27%
CC#C[C@@H](CC(=O)O)c1ccc(OCc2cccc(-c3ccc(C(F)(F)F)cc3)c2)cc1,-0.29%,1.42%,-0.33%,2.32%,4.27%
O=C(Nc1ccc(S(=O)(=O)Nc2ccccc2Cl)c(Cl)c1)c1ccccn1,0.59%,0.83%,-1.92%,2.48%,0.25%
Cc1cccc(OCC(O)CNC(C)(C)C)c1C (stereo not given) [xibenolol],-3.23%,-1.82%,-0.78%,-1.76%,-5.66%
Cc1cc(C)c(S(=O)(=O)Nc2cccc(C(F)(F)F)c2)c(C)c1,-1.28%,1.26%,1.15%,1.42%,2.48%
CC(=O)N(O)C/C=C/c1cccc(Oc2ccccc2)c1,2.1%,2.16%,1.66%,-0.73%,-2.02%

SMILES,inhibition of SARS-CoV-2 cytopathic effect (1 nM),inhibition of SARS-CoV-2 cytopathic effect (8.33 nM),inhibition of SARS-CoV-2 cytopathic effect (100 nM),inhibition of SARS-CoV-2 cytopathic effect (833.33 nM),inhibition of SARS-CoV-2 cytopathic effect (10000 nM)
CC(C)(Sc1ccncc1-c1ccc(C#N)c2ccccc12)C(=O)O [verinurad],-0.56%,1.54%,0.77%,-0.34%,1.75%
O=C1c2c(O)cc(O)cc2O[C@H](c2ccc(O)c(O)c2)[C@H]1O [taxifolin],0.69%,1.31%,0.66%,0.83%,2.25%
CO[C@H]1C[C@@H]2CC[C@@H](C)[C@@](O)(O2)C(=O)C(=O)N2CCCC[C@H]2C(=O)O[C@H]([C@H](C)C[C@@H]2CC[C@@H](O)[C@H](OC)C2)CC(=O)[C@H](C)/C=C(\C)[C@@H](O)[C@@H](OC)C(=O)[C@H](C)C[C@H](C)/C=C/C=C/C=C/1C [sirolimus],-1.48%,-3.33%,-1.82%,-0.23%,-0.88%
C[N+](C)(C)[C@@H](Cc1c[nH]c(=S)[nH]1)C(=O)O [L-ergothioneine],1.26%,-1.22%,2.33%,2.82%,0.9%
CN(C)C[C@H](O)Cn1c2ccc(Br)cc2c2cc(Br)ccc21 (racemic) [wiskostatin],-2.04%,-1.61%,0.88%,-1.26%,57.3% (active)
CC(C)(C)NCC(O)c1ccc(O)c(CO)c1 (stereo not given) [albuterol],-4.08%,-2.63%,-5.03%,-4.97%,-3.93%
Cc1cnc(NC(=O)Nc2cc(Br)c(C)cc2OC[C@@H]2CNCCO2)cn1,1.08%,0.44%,1.44%,-2.34%,-10.4%
CN(C(=O)c1c(O)c2ccccc2n(C)c1=O)c1ccccc1 [roquinimex],-4.01%,0.29%,2.85%,-0.21%,0%
NC(=O)[C@@H]1CC[C@@H]2CN1C(=O)N2OS(=O)(=O)O [avibactam],-1.08%,0.92%,-0.14%,0.95%,1.7%
C[C@]12CC[C@H](O)C[C@H]1CC[C@@H]1[C@@H]2CC[C@]2(C)[C@@](O)(c3ccoc3)CC[C@]12O [rostafuroxine],3.43%,-0.48%,1.69%,-1.79%,-1.77%
CSCC[C@H](NC(=O)[C@H](Cc1ccccc1)NC(=O)CNC(=O)CNC(=O)[C@@H](N)Cc1ccc(O)cc1)C(=O)O [metenkephalin],0.74%,-1.23%,1.24%,-4.78%,-5.57%
C[C@]12CC[C@H](O)C[C@H]1CC[C@@H]1[C@@H]2CC[C@]2(C)[C@@H](C3=CC(=O)OC3)CC[C@]12O [digitoxigenin],-1.6%,-1.96%,-11.8%,-13.3%,-19.4%
CC1(C)O[C@@H]2C[C@H]3[C@@H]4C[C@H](F)C5=CC(=O)C=C[C@]5(C)[C@H]4[C@@H](O)C[C@]3(C)[C@]2(C(=O)CO)O1 [flunisolide],-0.25%,0.14%,-1.38%,-0.29%,-0.97%
CC[C@@H](C)Nc1cc(C(=O)N[C@H]2C[C@H]3CC[C@@H](C2)N3c2ccc(C(=O)C3CC3)cn2)c(C)cc1C(N)=O,1.52%,1.25%,-3.63%,2.73%,1.28%
Oc1noc2c1CCNC2 [gaboxadol],-0.68%,2.6%,1.13%,0.58%,-2.2%
Cc1cc(SCc2sc(-c3ccc(C(F)(F)F)c(F)c3)nc2C)ccc1OCC(=O)O,0.88%,1.12%,-2.76%,-1.29%,-1.19%
O=C(O)[C@@H](S)[C@@H](S)C(=O)O [dimercaptosuccinic-acid],0.73%,-1.78%,-1.78%,-1.02%,-2.75%
O=C1COc2nccc(-c3ccccc3F)c2CN1Cc1cc(C(F)(F)F)cc(C(F)(F)F)c1,-0.76%,-1.69%,-0.49%,-2.79%,-1.55%
CCCCCCc1ccc(O)cc1O [hexylresorcinol],1.73%,1.1%,2.21%,4.02%,3.14%
